# miR-21 act: qHTS Assay for Modulators of miRNAs and/orActivators of miR-21. 340,000 tested, under 10 active. HeLa miR-21 FLuc reporter, luciferase, 48 h. Potency, µM (series often up to 38.3 µM), actives largely listed as activators;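 further: miR-21 action dims this reporter so a rising signal means less miR-21 action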
#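 HeLa miR-21-FLuc reporter line, endogenous miR-21; 2000 cells/well in DMEM/10% FBS; compound titration up to ~40uM final, 48 h, 37 degree Celsius; luciferase detection reagent, 15 min lysis, CCD luminescence.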
# TSG101-PTAP inh: qHTS Assay for Iinhibitors of HIV-1 Budding by Blocking the Interaction of PTAP/TSG101. Tumor susceptibility gene 101 protein (Homo sapiens), Q99816. Fluorescence polarization, FITC-PTAP peptide / Tsg101 binding. Potency, µM (top dose mostly 115 µM), usual class: inhibitors. 340,000 tested, under 10 active. AID 493005, 2010; active means well fitted inhibition curve with a large enough effect in the main read-out, with a control signal flat, not every such curve was filed as active; inconclusive means small, poorly fitted or top-dose-only effect, or effect the other way, or a change in a side signal; inactive means no such curve, though single readings can be large or run the other way
#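 Steps: Tsg101 binding domain dispensed (10 uM final), compounds pinned in DMSO, FITC-labeled PTAP-motif peptide added (50 nM final); after 20 min binding at room temperature, polarization measured.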
# Nrf2 inh: Nrf2 qHTS screen for inhibitors. 360,000 tested, 2.1% active. A549 ARE-Fluc reporter, luciferase luminescence, 18-24 h. Potency, µM (series often up to 46 µM), hits mostly inhibitors. AID 504444, 2011; further: nearly all actives have a fitted effect of over 60% in size
#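 A549 ARE_Fluc cells, 5000/well, 5% FBS OPTI-MEM; compounds in dose-response, 18-24 h at 37 °C/5% CO2; CellTiter-Fluor viability read (Ex 405/Em 525), then BugLite luciferase luminescence = Nrf2 activity.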
# A549 tox-1: Nrf2 qHTS screen for inhibitors: counterscreen for cytotoxicity; A549 ARE-Fluc cells, CellTiter-Fluor viability, 18-24 h; Potency, µM (top dose mostly 46 µM), usual class: inhibitors; 390,000 tested, 0.16% active
#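 Cytotoxicity counterscreen: CellTiter-Fluor fluorescence was measured in A549 ARE_Fluc cells after 18-24 h of compound exposure in a concentration series. The subsequent BugLite luminescent read reports ARE-luciferase activity.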
# Glioma ERSR ind: qHTS for Inducers of the Endoplasmic Reticulum Stress Response (ERSR) in Human Glioma: qHTS | U87-MG GRP78 promoter luciferase reporter, 16 h | Potency, µM, hits mostly activators | 420,000 tested, 0.02% active; further: series mostly up to about 76 µM; nearly all actives have a fitted effect of over 35% in size
#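 Stably transfected U87-MG human glioma cells carrying a GRP78-based luminescent sensor were seeded at 1000 cells/well, pin-dosed with compounds and incubated 16 h. Luciferase reagent was then added, and end-point luminescence was read after 10 min at room temperature.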
# Nrf2 activator: qHTS of Nrf2 Activators. AREc32 ARE-luciferase reporter (MCF7-derived line), luminescence, 24 h. AID 624171, 2012. Potency, µM (highest dose often 46.1 µM), actives largely listed as activators. 410,000 tested, 0.31% active; further: nearly all actives have a fitted effect of over 65% in size
#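 ARE-driven firefly luciferase activity in AREc32 cells measured after a 24 hr compound exposure at 37 deg C, using Steady-Glo reagent and a 30 min room-temperature hold.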
# FLuc enzyme inh: Nrf2 qHTS screen for inhibitors: Purified Fluc Biochemical Counterscreen for Hit Validation. purified firefly luciferase, luminescence inhibition. 1,400 tested, 4% active. AID 720522, 2013. shares compounds with Nrf2 inh. Potency, µM (doses to about 57.5 µM), hits mostly inhibitors; further: nearly all actives have a fitted effect of over 65% in size
# Target sequence (P08659 whole entry, looked up): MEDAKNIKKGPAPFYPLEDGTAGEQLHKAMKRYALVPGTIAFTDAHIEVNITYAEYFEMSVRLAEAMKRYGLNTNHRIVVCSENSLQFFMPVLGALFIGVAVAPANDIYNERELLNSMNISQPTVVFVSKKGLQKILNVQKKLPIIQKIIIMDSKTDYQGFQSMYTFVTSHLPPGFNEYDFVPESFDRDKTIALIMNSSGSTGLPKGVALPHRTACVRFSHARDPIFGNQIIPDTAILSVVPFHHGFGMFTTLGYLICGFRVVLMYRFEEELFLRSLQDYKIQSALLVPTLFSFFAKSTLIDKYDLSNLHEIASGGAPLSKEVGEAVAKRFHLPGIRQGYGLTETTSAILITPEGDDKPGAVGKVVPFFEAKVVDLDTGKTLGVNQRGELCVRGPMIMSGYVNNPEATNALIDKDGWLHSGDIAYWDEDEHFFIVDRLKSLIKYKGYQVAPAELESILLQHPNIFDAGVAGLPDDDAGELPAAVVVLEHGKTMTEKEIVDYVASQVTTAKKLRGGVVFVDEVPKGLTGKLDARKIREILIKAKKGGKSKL
# A549 tox-2: Nrf2 qHTS screen for inhibitors: A549 ARE-Fluc Cytotoxicity Counterscreen for Hit Validation. shares compounds with Nrf2 inh. AID 720523, 2013. Potency, µM (highest dose often 46.1 µM), usual class: inhibitors. A549 ARE-Fluc cells, cytotoxicity counterscreen. 1,400 tested, 2% active;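 further: cells exposed to compounds for 18 to 24 hours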
# ARE-Fluc inh: Nrf2 qHTS screen for inhibitors: Nrf2 A549 ARE-Fluc Confirmation Assay for Hit Validation; shares compounds with Nrf2 inh; A549 ARE-firefly luciferase reporter, luminescence; 1,400 tested, 74% active; Potency, µM (top dose mostly 46.1 µM), actives largely listed as inhibitors; further: nearly all actives have a fitted effect of over 65% in size
# Numbers stand for hits; n = inactive; u = inconclusive; x = no result shown. This is a sample that favours compounds with a hit; in the whole collection about 2.1% have one here. Unless noted, the call rests on the fitted dose curve; in most records, active means well fitted curve in the direction sought with a large enough effect; inconclusive means small, poorly fitted or top-dose-only effect, or another doubt; inactive means no such curve, though single readings can be large; an effect the other way counts as inactive or inconclusive.
SMILES,miR-21 act,TSG101-PTAP inh,Nrf2 inh,A549 tox-1,Glioma ERSR ind,Nrf2 activator,FLuc enzyme inh,A549 tox-2,ARE-Fluc inh
Cc1ccccc1C(=O)NCC(=O)OC(C(=O)Nc1cc(C(F)(F)F)ccc1Cl)c1ccccc1 (stereo not given),x,x,n,n,x,x,x,x,x
Cc1cc(C(=O)OCC(=O)N2CC(=O)Nc3ccccc32)c(C)n1-c1ccc(F)cc1,n,n,9.2µM,u,n,n,n,n,16µM
O=C(C[N+]1(CC(O)c2ccccc2)CCOCC1)c1ccccc1 (stereo not given),x,x,x,x,n,x,x,x,x
NC(=O)c1ccc(NC(=O)COC(=O)C2(c3cccc(F)c3)CCCC2)cc1,n,n,n,n,n,n,x,x,x
CN(Cc1ccccc1)C1=CC(=[N+]2CCCC2)CC(C)(C)C1,u,n,4.6µM,n,n,n,n,u,18µM
Oc1cc(-c2nc3ccccc3s2)cc2c1OCCN(Cc1cccn1-c1nccs1)C2,x,x,x,x,n,x,x,x,x
COc1cccc(C2c3c(ncn(-c4ccc(NC(C)=O)cc4)c3=N)Oc3ccc4ccccc4c32)c1 (stereo not given),x,x,n,n,x,x,x,x,x
CCC1(C2CCN(Cc3cc4ccccc4o3)CC2)NC(=O)N(CC2COc3ccccc3O2)C1=O (stereo not given),x,x,x,x,n,x,x,x,x
Cc1ccccc1OCC(=O)NNC(=O)C1CCN(c2ncnc3sc(C)c(C)c23)CC1,x,n,u,n,n,n,x,x,x
Cc1nc(-c2cccc(NC(=O)c3ccc(Br)o3)c2)cs1,n,n,n,n,n,n,x,x,x
CC(=NNc1ccc2ccccc2n1)c1ccccc1O,x,n,u,n,n,u,0.038µM,n,u
Cc1oc(-c2ccccc2F)nc1CS(=O)(=O)CC(=O)N1CCOCC1,n,n,n,n,n,n,x,x,x
O=C(CSc1c2c(nc3ccc(Cl)cc13)CCCC2)N1CCN(c2ccc(Cl)cc2)CC1,n,x,2.9µM,u,n,n,n,u,21µM
COc1ccc(C(=O)NC(c2ccccc2Cl)c2cc(Cl)c3cccnc3c2O)cc1 (stereo not given),u,x,4.1µM,u,n,n,n,n,4.6µM
COc1cccc(CNc2ncnc3cc(Cl)ccc23)c1,n,n,u,n,n,n,x,x,x
Cc1c(P(=S)(c2ccccc2)c2ccccc2)c2ccccc2n1C(=O)Cc1ccccc1,x,x,n,n,x,x,x,x,x
O=C(CNC(=O)c1ccccc1)OC(Cc1ccccc1)C(=O)Nc1cc(C(F)(F)F)ccc1Cl (stereo not given),x,x,n,n,x,x,x,x,x
CCN(CC)C1=CC(=[N+]2CCCC2)CC(C)(C)C1,n,n,8.2µM,n,n,n,n,n,6.5µM
CN(C)c1ccc(-c2n(C)c3ccccc3[n+]2C)cc1,n,n,0.29µM,n,n,n,n,n,u
COc1cc(-c2cc(C)c3cccc(OC)c3n2)cc2c1OCCN(C(=O)CC1NC(=O)c3ccccc31)C2 (stereo not given),x,x,x,x,n,x,x,x,x
O=C(CSc1c2c(nc3ccc(Cl)cc13)CCCC2)N1CCN(c2cccc(Cl)c2)CC1,n,x,9.2µM,n,n,n,n,u,u
CC(=O)c1cccc(NC(=O)c2ccc(OCc3c(C)noc3C)cc2)c1,x,n,u,n,n,n,x,x,x
Cn1c(SCC(=O)Nc2cccc(C(=O)O)c2)nnc1-c1cc2cc(Br)ccc2o1,n,n,n,n,n,n,x,x,x
Cc1ccc(N2CCN(S(=O)(=O)N3CCCCC3)CC2)c(C)c1,n,n,6.5µM,n,n,n,n,n,n
O=[N+]([O-])c1cccc2[nH]cnc12,x,x,x,x,n,x,x,x,x
